In the supplement of paper PMC6555819:

What was measured:
Test in all cases: PBM binding z-score (relative to random genomic background probes); higher = stronger binding; sequences stand for … in GC…GCGATTGACAGCGTAGAATGAAGG
[1] = tested on: FXR:RXRa (NR concentration 270 nM, RXRa partner concentration 90 nM)
In short: (§1)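 Binding z-scores were set against random background probes. The data came from custom Agilent 4×180K protein-binding microarrays carrying double-stranded probes with 34-nt variable regions, incubated 1 h with ligand-free nuclear receptor dimers. Partner-specific antibodies detected binding, and scanned fluorescence was regression-normalized.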

[2] = tested on: LXRa:RXRa (NR concentration 270 nM, RXRa partner concentration 90 nM)
In short: as §1

[3] = tested on: LXRa homodimer (NR concentration 270 nM)
In short: as §1

[4] = tested on: LXRb homodimer (NR concentration 270 nM)
In short: as §1

[5] = tested on: PPARa:RXRa (NR concentration 270 nM, RXRa partner concentration 90 nM)
In short: as §1

[6] = tested on: PPARg:RXRa (NR concentration 180 nM, RXRa partner concentration 90 nM)
In short: as §1

[7] = tested on: PPARg:RXRa 270nM:90nM, anti-RXR (NR concentration 270 nM, RXRa partner concentration 90 nM)
In short: as §1

[8] = tested on: PPARg:RXRa 30nM:10nM, anti-RXR (NR concentration 30 nM, RXRa partner concentration 10 nM)
In short: as §1

[9] = tested on: PPARg:RXRa 90nM:30nM, anti-RXR (NR concentration 90 nM, RXRa partner concentration 30 nM)
In short: as §1

[10] = tested on: LXRb:RXRa (NR concentration 270 nM, RXRa partner concentration 90 nM)
In short: as §1

Sequence	PBM binding z-score [1]	PBM binding z-score [2]	PBM binding z-score [3]	PBM binding z-score [4]	PBM binding z-score [5]	PBM binding z-score [6]	PBM binding z-score [7]	PBM binding z-score [8]	PBM binding z-score [9]	PBM binding z-score [10]
AGAGTGAGGTTACCAAAGATCAGGGAAACGCTTG	2.09	6.39	0.104	0.461	3.01	1.54	1.63	0.448	1.15	
CTATGTAGGTGAAGGGGGTCATTCAGTTTGAAAG	4.41	4.45	1.53		6.36		8.53	7.28	8.98	5.87
TCGAGTAGGTTACGGGGGCGTTCAGGGATGAAGA	1.63	2.21	0.585			4.72	4.75	2.93	3.91	4.83
CCTACTGGGCCATTCAGAGGTCATCGATCATATG	2.91	4.22	6.05	0.293	4.19	2.51	3.01	1.49	2.37	
TCTAGTTCGTCACGGAGGTCACACACGACGGGTA	3.69	3.72	2.25	1.17	4.1	2.17	3.67	3.62	3.42	
ACTTACGGGTCAACGACGTTATAGCACGCGTATA	6.03	3.91	0.144	0.83	5.66	5.3	5.09	1.83	3.59	
TTACCAAGGTGAACTGAGGTCGTTGATCCAACTC	3.33	4.31	1.34	-0.359	3.46	2.14	2.3	0.857	1.7	
CCCAGTAGGTTACGAGGGGGCATTCAGTGCGAAT	2.52	7.2	1.48			3.75	4.46	1.62	3.59	6.4
ACTCGGGGGACAAAGGTCAGAGCTACGCCAGTGA	5.78	5.7	2.14	5.96	6.14	9.31	8.33	8.12	9.68	
TATACAGGATCAAAGGCCAGAGTACGAATGTCGA	0.361	0.271	-0.0452	0.483	1.33	2.37	3.11	1.85	2.92	
ATCGAAAGGTCGTGAAGTGAGTATACAGAAAGGC	4.52	3.75	0.493	0.774	4.76	3.21	3.51	1.42	2.63	
ACTAGTTGGTCAGCTGAGGTCACACAAAATTCGG	4.18	3.22	2.26	0.719	3.85	1.45	2.46	0.399	1.64	
ATCGAAAGGTCGACGAGGTGAGAATACACCGTTT	5.1	3.9	0.0731	0.224	4.87	3.21	3.7	1.25	2.26	
CCTACTGGGCCATTCAGAGGTCACTGATCATATG	1.98	3.26	4.37	0.018	3.77	2.57	3.18	0.819	2.14	
AGTCAAAGTTCACTAGGTTACGTAAGATTCAGCT	4.92	5.44	3.95	1.5	4.85	7.41	6.74	4.4	5.88	
ACTAGTTGGTCAGCTGGGGTCACACACAATTCGG	3.81	3.01	0.525	0.369	4.47	2.37	3.06	0.707	2.36	
CGTCAAAGTTCAAGGTAAAGTAACAGAAAGCAGC	5.75	5.37	2.35	0.837	4.4	4.51	5.07	2.5	3.89	
CTCGAAAGGGCGTGCTCAGGTGAGTATACCAAAC	0.538	0.109	-0.329	-0.824	0.533	-0.312	0.0309	-0.439	-0.22	
ATGGAAAGGTCGTGAGGTGAGTATACAGAAAGGC	5.97	4.01	0.412	1.01	5.3	4.74	4.66	1.89	3.12	
CGTCAAAGTTAAAGGTAACGTAACAGAAAGCAGC	0.0396	0.253	-0.0511	-0.0705	1.46	1.59	2.59	0.527	1.65	
ACTAGTTGGTCAGCTGAGGTAACACACAATTCGG	1.15	-0.066	0.00608	0.472	0.41	0.76	0.156	0.214	-0.00453	
CTCGAAAGGTCGTGGTCAGGTGAGTATACCAAAC	5.9	4.27	0.0394	0.247	5.02	3.26	4.6	1.21	3.34	
GCTGCTAGGTCAGGTTGGTCAGCTAACGGGTACG	1.01	0.656	-0.0662	-0.325	1.52	0.389	0.622	-0.261	0.176	
TGTCAAAGTTCTAAGGTAACGTAAGTATCCACAC	0.449	0.196	-0.388	-0.268	0.624	0.871	1.41	0.457	1.15	
CAAACTAGGCCAAGGTCAAAGTCGGTTTGTGCCA	4.09	3.76	2.16	0.128	4.79	6.27	6.01	3.89	5.74	
ATCGAAAGGTCGAGTTGAGTATAGAGAAAGGGAA	4.54	3.84	0.29	1.04	4.32	2.44	2.9	0.961	2.07	
CCTACTGGGCCGAGGTCATTGATCAGTCAAAGCA	4.08	3.71	1.15	-0.228	3.96	3.02	3.38	0.749	2.52	
TAGCCTAGGTCATGCGGGTCAGTATAGTGTCGGC	4.39	3.93	1.06	0.0417	4.05	2.77	3.43	0.354	2.32	
TAGCCTCGGTCATTCAGGGGCCAGTATAGAAAGC	1.19	1.14	0.485	0.157	0.242	-0.061	-0.248	-0.569	-0.514	
AGTCGGAGGACAAAGGTCAGAGCTACGCCAGTGA	3.97	4.34	1.6	0.26	5.01	7.55	7.07	5.94	7.56	
